This is an account of results in PubChem BioAssay.

A short description of assay [1]: Her2 expression decrease, cell viability multiplex – SKBR3 breast tumor cells, AlphaScreen, ATP viability, primary screen (AID 461).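 On Her2 level: lower value means less Her2 protein in the cells.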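 On viability: percent of carrier control wells set as 100% viability.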 Conditions: SKBR3 Her2 protein level, 18-24 h, measured here: SKBR3 viability, ATP luminescence, at 10 µM.
Assay [2] has as its target Receptor tyrosine-protein kinase erbB-2 (Homo sapiens) (UniProt P04626). Described as above. Conditions: 18-24 h, at 10 µM, stronger effect = lower value.
A short description of assay [3]: reduced viability of SK-BR-3 breast cancer cells – cell-based, 24 h, human, pilot screen (AID 572;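 active means viability at or below 10% of carrier control in both of two separate runs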;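 further: compound exposure lasted between 18 and 24 h rather than exactly 24 h; 100% = carrier-treated control wells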). The following applies: SK-BR-3 viability, CellTiter-Glo luminescence, at 10 µM, stronger effect = lower value.
Assay [4] can be described thus: HUVEC growth inhibition – cell-based, human, primary screen (AID 575;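 active means viability at or below 30% in both replicate assays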;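 further: 100% = median of untreated cell wells with 0.1% DMSO on each plate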). Conditions: HUVEC proliferation, CellTiter-Glo luminescence, 72 h; at 10 µM; stronger effect = lower value.
Assay [5] in a line: H69AR cell proliferation blockers – human, duplicate replicates, primary screen (AID 580;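 active means viability at or under a set limit in both replicates, limit being median viability minus 3 SD, cut at about 48% in these data, passing the limit was not always enough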;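 further: 100% = mean luminescence of untreated wells and 0% = no signal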). Conditions: H69AR lung tumor cells viability, ATP luminescence, 72 h; at 10 µM; stronger effect = lower value.
Assay [6] can be described thus: MRP1 drug-resistance reversers in H69AR cells – cell-based, doxorubicin co-treatment, pilot screen (AID 601;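 active means viability loss from added drug above about 55%, and viability with drug at most 40%, in both replicates, limit read from the data, passing the limit was not always enough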). The following applies: CellTiter-Glo, 72 h, at 10 µM; for differential viability (reversal): stronger effect = higher value.
The nature of assay [7]: yeast transport mutant growth inhibition pilot in 384-well plates, post-Golgi transport modulator project (AID 636; in the data active means inhibition above about 31%). The following applies: absorbance 615 nm, about 18 h, stronger effect = higher value.
Assay [8] can be described thus: growth suppression of yeast trafficking mutant, preliminary HTS, modulators of trafficking downstream of Golgi apparatus project, 1536-format plate, OD 615 nm (AID 637; in the data active means inhibition above about 30%). The following applies: yeast transport mutant growth, absorbance 615 nm, 18 h; stronger effect = higher value.
The nature of assay [9]: S. cerevisiae growth inhibition in permissive medium (OD615), pilot counter-assay for S. cerevisiae lifespan shortening project, permissive growth control (AID 705;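 active means growth inhibition above 25% in both replicates, a cutoff set 3 SD above the mean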). The following applies: OD615, 24 h, at 10 µM, stronger effect = higher value.
The nature of assay [10]: S. cerevisiae growth inhibition in restrictive medium, OD615, pilot screen, restrictive growth control, yeast lifespan reduction project (AID 706;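 active means growth inhibition above a set limit, 3 SD over mean compound inhibition, in both replicates, cut at about 43% in these data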;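 further: modified DeaD lifespan yeast strain shifted to restrictive glucose medium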). Conditions: OD615, 48 h, at 10 µM, stronger effect = higher value.
Assay [11] in a line: doxorubicin toxicity protection in MRP-1 cells – H69AR cells, CellTiter-Glo, duplicate, MRP-1 activator project, pilot screen (AID 807;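 active means viability increase at or above a cutoff of the median across tested compounds plus 3 SD, cut at about 8.5% in these data, passing the limit was not always enough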;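 further: compound pretreatment 18-22 h then 72 h combined with doxorubicin; 0% = doxorubicin alone and 100% = vehicle without doxorubicin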). Conditions: H69AR viability with doxorubicin, CellTiter-Glo luminescence; at 10 µM; stronger effect = higher value.
The nature of assay [12]: viability of HCT116 without oncogenic beta-catenin – human colon tumor cells, pilot screen (AID 823;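 active means cell viability at or below a set limit in both duplicate runs, the limit being the all-compound median minus 4 SD, cut at about 23% in these data, passing the limit was not always enough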;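 further: 0% = wells killed by 20 µM Hyamine and 100% = untreated DMSO cell wells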). The following applies: HCT116 beta-catenin knockout viability, CellTiter-Glo, 60 h; at 10 µM; stronger effect = lower value.
Assay [13] is described as follows: viability of PTEN-null HCT116 cells – cell-based, HCT116 clonal line, CellTiter-Glo, pilot screen (AID 824;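 active means viability at or below 27.92% in each of two runs, the all-compound median minus 4 SD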;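 further: 0% = 20 µM Hyamine control and 100% = vehicle cell control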). Conditions: HCT116 PTEN-deleted viability, 60 h, at 10 µM, stronger effect = lower value.
A short description of assay [14]: RAM pathway blockade in budding yeast – dse1pr::URA3 reporter, 5-FOA selection, pilot screen (AID 869;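 active means inhibition over a set limit, the all-compound mean plus 3 SD, in both replicate runs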;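 further: 0% = DMSO wells with no growth and 100% = 10 µM 1-NA-PP1 with full growth; RAM network block rescues cells from 5-FOA so hits raise OD615 growth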). The following applies: S. cerevisiae dse1pr::URA3 5-FOA growth, OD615, 2 d; at 10 µM; stronger effect = higher value; strain carries analog-sensitive mutant Cbk1 kinase.
Assay [15] in a line: RAM signaling pathway blockade in yeast – S. cerevisiae, Pdr1DBD-CYC8 efflux-inhibited sensitized strain, primary screen (AID 1298;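 active means RAM network inhibition above 8.4% in each of two replicates, 3 SD over the compound average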;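 further: 0% = DMSO untreated cells without growth and 100% = 10 µM 1-NA-PP1 full growth; higher means more yeast growth rescued from 5-FOA killing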). The following applies: S. cerevisiae cbk1-as DSE1-URA3 strain, 5-FOA growth OD615, 2 d; at 50 µM; stronger effect = higher value.
[16] abbreviates: H69AR cells + 2 uM doxorubicin, measured here: viability with 2 uM doxorubicin, stronger effect = lower value.
Setting [17] is: H69AR cells, compound alone cytotoxicity.

Structures are written as SMILES. Records with an inconclusive call do not appear. Activity calls are given as the source filed them.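 How the source made its calls, unless noted: active means Her2 level under about 52% in both replicate screens, with viability over 70% of control (limit read from the data); inconclusive means Her2 under the limit in one screen only, or viability under 70%; inactive means Her2 level above the set limit.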

Chain of Receptor tyrosine-protein kinase erbB-2 (Homo sapiens) (P04626 whole entry, looked up): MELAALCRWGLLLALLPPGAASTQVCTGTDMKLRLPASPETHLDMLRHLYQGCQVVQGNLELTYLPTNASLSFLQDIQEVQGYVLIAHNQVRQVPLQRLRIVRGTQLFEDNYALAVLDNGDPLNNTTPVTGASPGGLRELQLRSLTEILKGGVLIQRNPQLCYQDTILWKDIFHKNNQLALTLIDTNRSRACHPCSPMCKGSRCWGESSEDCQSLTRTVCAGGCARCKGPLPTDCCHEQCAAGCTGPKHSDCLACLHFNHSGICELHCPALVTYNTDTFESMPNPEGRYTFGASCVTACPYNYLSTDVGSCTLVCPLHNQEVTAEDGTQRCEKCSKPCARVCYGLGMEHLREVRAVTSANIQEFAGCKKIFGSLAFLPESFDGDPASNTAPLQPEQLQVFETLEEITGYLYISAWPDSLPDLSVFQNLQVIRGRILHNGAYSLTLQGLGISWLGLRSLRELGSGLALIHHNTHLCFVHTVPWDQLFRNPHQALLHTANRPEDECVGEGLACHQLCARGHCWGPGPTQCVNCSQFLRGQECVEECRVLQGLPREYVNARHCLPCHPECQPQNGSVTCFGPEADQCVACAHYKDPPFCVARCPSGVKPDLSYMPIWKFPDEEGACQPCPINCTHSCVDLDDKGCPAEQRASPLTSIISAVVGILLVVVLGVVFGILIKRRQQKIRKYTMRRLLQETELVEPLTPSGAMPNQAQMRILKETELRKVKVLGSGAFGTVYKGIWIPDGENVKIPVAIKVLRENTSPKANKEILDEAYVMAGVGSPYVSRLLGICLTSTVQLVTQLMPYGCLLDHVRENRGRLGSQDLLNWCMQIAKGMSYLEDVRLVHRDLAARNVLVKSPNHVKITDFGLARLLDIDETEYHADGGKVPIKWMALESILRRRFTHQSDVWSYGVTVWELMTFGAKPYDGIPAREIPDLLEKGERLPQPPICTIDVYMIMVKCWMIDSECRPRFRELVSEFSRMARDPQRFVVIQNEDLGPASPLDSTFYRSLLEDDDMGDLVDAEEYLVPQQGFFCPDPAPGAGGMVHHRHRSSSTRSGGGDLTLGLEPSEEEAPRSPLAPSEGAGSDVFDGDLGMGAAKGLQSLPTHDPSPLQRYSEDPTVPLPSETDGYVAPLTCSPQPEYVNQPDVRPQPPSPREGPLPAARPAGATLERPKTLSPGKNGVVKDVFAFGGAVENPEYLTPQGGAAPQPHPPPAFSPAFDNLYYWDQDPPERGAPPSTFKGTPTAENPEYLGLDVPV

With `COc1ccccc1NCN1C(=O)CCC1=O`, the viability was 102% in assay [1]; 102% (inactive) in [3]; 104% (inactive) in assay [4]; 82.4% (inactive) in assay [5]; 103% in assay [6] (setting [16]); 82.4% in [6] (setting [17]). Also, the figures for the viability in [12] and in assay [13] were 102% (inactive) and 95.5% (inactive), respectively. In addition, the Her2 level in [2] is 98% (inactive). For the same compound, the differential viability (reversal) in assay [6] (H69AR cells + 2 uM doxorubicin) was -20.8% (inactive). Further, the results for the inhibition in [7], in assay [8] and in assay [14] were -7.47% (inactive), 2% (inactive) and 1.98% (inactive), respectively. For the same compound, the growth inhibition in [9] was -9.71% (inactive); in [10], 1.64% (inactive). Further, the viability increase in assay [11] is -0.43% (inactive). In [15], the RAM network inhibition was 3.27% (inactive).
Regarding `CCCCn1c(CN2CCN(c3ccc(F)cc3)CC2)nc2c1c(=O)n(C)c(=O)n2C`, the viability was 98% in [1]; 98% (inactive) in assay [3]; 66.9% (inactive) in assay [4]; 95.5% (inactive) in assay [5]; 99.3% in assay [6] (setting [16]); 95.5% in assay [6] (setting [17]). The viability in assay [12] is 80.3% (inactive); in assay [13], 85.8% (inactive). Besides, in assay [2], the Her2 level was 93% (inactive). In addition, the differential viability (reversal) in assay [6] (H69AR cells + 2 uM doxorubicin) was -3.86% (inactive). Besides, the inhibition in assay [7] is -3.33% (inactive); in assay [8], -5.74% (inactive); in assay [14] it was 1.07% (inactive). For the same compound, the results for the growth inhibition in assay [9] and in [10] were -8.42% (inactive) and -1.05% (inactive), respectively. Further, the viability increase in [11] is -0.4% (inactive). The RAM network inhibition in [15] was 3.49% (inactive).
`Cc1ccc(S(=O)(=O)NCCSc2nnnn2-c2ccc(C(N)=O)cc2)cc1`: the viability in assay [1] is 116%; in [3], 116% (inactive); in assay [4], 126% (inactive); in assay [5] it was 101% (inactive); in assay [6] (setting [16]) it was 103%; in [6] (setting [17]), 101%. In addition, the viability is 92.1% (inactive) in assay [12] and 89.8% (inactive) in [13]. Besides, the Her2 level in assay [2] is 101% (inactive). The differential viability (reversal) in assay [6] (H69AR cells + 2 uM doxorubicin) is -1.94% (inactive). For the same compound, the inhibition was 0.53% (inactive) in assay [7], -2.17% (inactive) in assay [8] and -0.71% (inactive) in assay [14]. Further, the figures for the growth inhibition in [9] and in assay [10] were -3.29% (inactive) and -2.84% (inactive), respectively. For the same compound, in assay [11], the viability increase is -1.69% (inactive). Further, in [15], the RAM network inhibition was 1.74% (inactive).
As to `Cc1cc(C)n2c(SCCN3C(=O)c4ccccc4C3=O)nnc2n1`, the viability is 90.5% in assay [1]; 90.5% (inactive) in assay [3]; 111% (inactive) in assay [4]; 105% (inactive) in assay [5]; 94% in assay [6] (setting [16]); 105% in assay [6] (setting [17]). Besides, the results for the viability in assay [12] and in [13] were 102% (inactive) and 98.6% (inactive), respectively. Further, the Her2 level in assay [2] is 95% (inactive). For the same compound, the differential viability (reversal) in [6] (H69AR cells + 2 uM doxorubicin) was 11.1% (inactive). In addition, the inhibition in [7] is -0.51% (inactive); in assay [8], 7.17% (inactive); in assay [14], 2.08% (inactive). Besides, the values for the growth inhibition in [9] and in [10] were -7.84% (inactive) and -8.13% (inactive), respectively. The viability increase in assay [11] was -0.7% (inactive). The RAM network inhibition in [15] is 1.64% (inactive).
Consider `Cc1cc(C)c(C#N)c(SCC(=O)Nc2ccc(S(=O)(=O)Nc3onc(C)c3C)cc2)n1`, for which the viability is 90.5% in assay [1]; 90.5% (inactive) in assay [3]; 82.4% (inactive) in assay [4]; 87.4% (inactive) in [5]; 96.8% in [6] (setting [16]); 87.4% in assay [6] (setting [17]). For the same compound, the viability is 109% (inactive) in assay [12] and 100% (inactive) in [13]. Besides, in [2], the Her2 level was 97% (inactive). The differential viability (reversal) in assay [6] (H69AR cells + 2 uM doxorubicin) was -9.41% (inactive). Also, the inhibition was -3.73% (inactive) in [7], 0.33% (inactive) in assay [8] and 1.98% (inactive) in [14]. For the same compound, the growth inhibition is -1.4% (inactive) in assay [9] and 7.54% (inactive) in assay [10]. Also, the viability increase in assay [11] is -0.72% (inactive). Also, in assay [15], the RAM network inhibition is 2.19% (inactive).
